Laboratory results taken from PubChem BioAssay AID588398 (Broad Institute, 2011).
About 110 (9.2%) of roughly 1,200 compounds were called active. Inconclusive results (about 8%) are left out.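 Rule for the calls: active = pathway reporter half-maximal dose under half the control reporter's, or control reporter unaffected while pathway reporter is inhibited; inconclusive = either signal flat at 30 to 70% inhibition or poorly fitted; inactive = the rest.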 The list is a sample of the results. Where a call stands in place of a potency, no number is given. Potency and affinity values are given separately.

Assay: TES1-eGFP NF-kB reporter inhibition versus Tet-On dsRED, dose response, selectivity assay for LMP1 NF-kB inhibitor project, imaging, HEK293T, dual-color eGFP/dsRED, cherry-picks (AID 588398)
Conditions: 48 h; HEK293T Tet-On dsRED counter-screen channel, at 19.5 µM (top of the series)
With `CCOc1ccccc1C(=O)NC1CC2CCCC(C1)N2Cc1nnnn1Cc1ccco1` (stereo not drawn) the outcome was “inactive”. For `O=c1cc(C2CCCCC2)[nH]c(=O)[nH]1`, the outcome was “inactive”. In the case of `Cc1ccc(-c2nc3cccnc3o2)cc1NC(=O)COc1ccc(C(C)(C)C)cc1`, the outcome is reported as “inactive”. For `CNC(=S)N1N=C(c2cccs2)CC1c1ccc(F)cc1` (stereo not drawn), the outcome was “inactive”. With `S=C(N/N=C/c1ccc2ncccc2c1)Nc1cccnc1` the outcome was “inactive”. For `Oc1ccc(C=NNC(=S)Nc2ccccc2)nc1`, the outcome was “inactive”. For `Cn1cc(S(=O)(=O)N2CCN(C(=O)c3ccco3)CC2)c(=O)n(C)c1=O`, the outcome was “inactive”. With `Cn1cccc1C(=O)OCC(=O)Nc1ccc2c(c1)OCO2` the outcome was “inactive”. With `Cc1cc(C)nc(SCC(=O)OCN2C(=O)c3ccccc3C2=O)n1` the outcome was “inactive”. With `O=C(Nc1ccc(N2CCOCC2)cc1)c1cnccn1` the outcome was “inactive”. In the case of `Cc1ccccc1C(=O)N1CCN(c2ccc(NC(=O)c3ccco3)cc2Cl)CC1`, the outcome is reported as “inactive”. With `O=C(CCCOc1ccccc1)N1CCN(c2ccccc2)CC1` the outcome was “inactive”. For `N#CC(C#N)c1ccnc2ccccc12`, the outcome was “inactive”. In the case of `COc1ccc(NC(=O)C[C@H]2C(=O)N(CCc3ccccc3)C[C@@H]2c2ccc(OC)cc2)cc1`, the outcome is reported as “inactive”. For `COc1cc(OC)cc(-c2c(C#Cc3ccsc3)c3cc(-c4cc(OC)c(OC)c(OC)c4)ccc3n2C)c1`, the outcome was “inactive”. For `COc1cccc(N=Nc2ccc(O)c3ncccc23)c1`, the outcome was “inactive”. In the case of `COc1cccc(C2Nc3ccc4ccccc4c3C3=C2C(=O)CC(C)(C)C3)c1OCC(=O)O` (stereo not drawn), the outcome is reported as “inactive”. For `COc1ccc(-n2c(C)c([N+](=O)[O-])c3ccc(O)c(CN(C)C)c32)cc1`, the outcome was “inactive”. For `COc1ccc(/C=C2\SC(=O)N(CCCC(=O)Nc3ccc(C(=O)O)cc3)C2=O)cc1`, the outcome was “inactive”. For `Cc1ccc(C(=O)Nc2ccc3c(c2)OCCO3)c(Cl)c1`, the outcome was “inactive”. In the case of `O=C(Nc1ccc2c(c1)OCCO2)c1ccccn1`, the outcome is reported as “inactive”. In the case of `CCc1nc(SCC(=O)c2ccc3c(c2)OCCO3)c2ccccc2n1`, the outcome is reported as “inactive”. In the case of `Cc1ccc(C(=O)Nc2ccc3c(c2)OCCO3)cc1`, the outcome is reported as “inactive”. With `O=C(CCCN1C(=O)[C@H]2CC=CC[C@H]2C1=O)NCc1nc(-c2ccc(Cl)cc2)no1` the outcome was “inactive”. With `CC1(C)CC(=O)C(CC2=C(O)CC(C)(C)CC2=O)=C(O)C1` the outcome was “inactive”. In the case of `CC(C)CC1C(=O)N(Cc2cn(CC3CCCCC3)nn2)CCS(=O)(=O)N1Cc1ccc(-c2ccc(F)nc2)cc1` (stereo not drawn), the outcome is reported as “inactive”. For `Cc1cc(=O)[nH]c(N=N/C(=N/Nc2ccccc2C)c2ccccc2)n1`, the outcome was “inactive”. In the case of `COC(=O)c1ccccc1NC(=O)CSc1nnnn1C`, the outcome is reported as “inactive”. With `COc1ccc(S(=O)(=O)NCC(c2cccnc2)N2CCN(c3ccc(F)cc3)CC2)cc1C` (stereo not drawn) the outcome was “inactive”. With `O=C(CCNc1cccc(F)c1)c1cc2ccccc2o1` the outcome was “inactive”. With `NC(=O)c1sc2nccc(Nc3ccccc3)c2c1N` the outcome was “inactive”. For `Cc1nn(-c2ccccc2)c(Cl)c1C1C(C#N)=C(N)Oc2n[nH]c(C)c21` (stereo not drawn), the outcome was “inactive”. For `O=S(=O)(c1ccc2c(c1)C(=NO)c1cc(S(=O)(=O)N3CCCCC3)ccc1-2)N1CCCCC1`, the outcome was “inactive”. In the case of `COc1ccc(S(=O)(=O)N2CCOCC2)cc1NC(=O)COC(=O)CCS(=O)(=O)c1ccc(C)cc1`, the outcome is reported as “inactive”. For `Oc1ccc2ccccc2c1N=Nc1ccccn1`, the outcome was “inactive”. For `c1ccc(C(=NNc2nc3ccccc3s2)c2ccccn2)cc1`, the outcome was “inactive”. With `CCOC(=O)c1sc(NC(=O)CNCc2ccccn2)c(C(=O)OCC)c1C` the outcome was “inactive”. For `Oc1c(N=NC(=S)Nc2ccccc2F)c2ccccc2n1Cc1ccccc1`, the outcome was “inactive”. In the case of `COc1ccc(OCc2cccc(C(=O)NN)c2)cc1`, the outcome is reported as “inactive”. In the case of `COc1ccc(C=C2OC(=O)C(C(C)=O)=C2O)cc1`, the outcome is reported as “inactive”. With `COc1ccc(-c2[nH]ncc2/C=N\NS(=O)(=O)c2ccc(Cl)cc2)cc1` the outcome was “inactive”. With `Cc1ccc(CCNC(=O)Cc2ccc(NC3=NC4CS(=O)(=O)CC4S3)cc2)cc1` (stereo not drawn) the outcome was “inactive”. With `O=C(NN1C(=O)C2C3C=CC(C4CC34)C2C1=O)c1cccc(Cl)c1` (stereo not drawn) the outcome was “inactive”. With `CCc1ccccc1NC(=O)COC(=O)c1c(C)nsc1NC` the outcome was “inactive”. For `Oc1c(N=NC(=S)Nc2ccccc2F)c2ccccc2n1Cc1ccccc1Cl`, the outcome was “inactive”. In the case of `O=c1cc(Cl)nc2ccccn12`, the outcome is reported as “inactive”. In the case of `COc1ccc(-c2cc(C(=O)N3CCCC3)no2)cc1`, the outcome is reported as “inactive”. In the case of `COc1ccc(CNC(=O)N2[C@H]3CC[C@@H]2C=C(c2ccc(F)cc2OCc2ccccc2)C3)cc1OC`, the outcome is reported as “inactive”. With `COc1cc(C(=O)Oc2ccccc2/C=N/NC(=O)c2ccc(C)c(Cl)c2)cc(OC)c1OC` the outcome was “inactive”. With `CCCC(=O)NCCCc1nc2ccccc2[nH]1` the outcome was “inactive”. For `O=C(Nc1nc(-c2ccccn2)cs1)c1ccc(Cl)s1`, the outcome was “inactive”. For `COc1ccc(C(=O)NCCN2CCOCC2)cc1[N+](=O)[O-]`, the outcome was “inactive”. For `O=C(c1ccccc1)C(CCC(CN1CCOCC1)C(=O)c1ccccc1)CN1CCOCC1` (stereo not drawn), the outcome was “inactive”. For `CCON1C(=O)C2(CCCCC2)C(=O)C12C=CCCC2` (stereo not drawn), the outcome was “inactive”. For `COc1cc(N(C)C)c([N+](=O)[O-])cc1C(=O)N1CCN(Cc2ccccc2)CC1`, the outcome was “inactive”. In the case of `CC1CCN(C(=O)/C(=C\c2cccs2)NC(=O)c2ccccc2)CC1`, the outcome is reported as “inactive”. For `CCn1c(NC(=O)c2ccc(C)cc2)c2ccccc2nc1=O`, the outcome was “inactive”. With `COc1ccc2cc(-c3cc(C(=O)OCC(=O)Nc4c(C)n(C)n(-c5ccccc5)c4=O)c4ccccc4n3)ccc2c1` the outcome was “inactive”. With `COc1ccc(N2Cc3ccccc3C2=O)cc1` the outcome was “inactive”. With `O=C(NCc1ccccc1Cl)C1CCCN1S(=O)(=O)c1ccc(F)cc1` (stereo not drawn) the outcome was “inactive”. For `O=C(Nc1ncccc1O)c1ccc(S(=O)(=O)NCc2ccco2)cc1`, the outcome was “inactive”. With `CCc1cc(C(=O)Nc2ncccc2O)sc1C` the outcome was “inactive”. With `COCCn1c(SCC(=O)N2CCc3ccccc32)nc2c(c1=O)SC(C)C2` (stereo not drawn) the outcome was “inactive”. For `COc1ccc(-c2csc3ncnc(NCCCO)c23)cc1`, the outcome was “inactive”. For `COc1ccc(-c2oc3ncnc(NCCN4CCOCC4)c3c2-c2ccc(OC)cc2)cc1`, the outcome was “inactive”. With `COc1ccc(-c2cc(C(F)(F)F)n3nc(C(=O)N4CCOCC4)nc3n2)cc1` the outcome was “inactive”. In the case of `Cc1ccccc1C(=O)N1CCN(c2ccc(NC(=O)CSc3ccc(Cl)cc3)cc2)CC1`, the outcome is reported as “inactive”. With `CCC(C)Nc1nc(-c2ccccn2)nc2ccccc12` (stereo not drawn) the outcome was “inactive”. For `CN(Cc1ccccc1)c1nc(N)c([N+](=O)[O-])c(NCc2ccccc2)n1`, the outcome was “inactive”. With `Cc1ccc(C)c(S(=O)(=O)N2CCN(CC(=O)N3CCc4ccccc4C3)CC2)c1` the outcome was “inactive”. In the case of `CCOc1ccc(OCC(=O)Nc2nccs2)cc1`, the outcome is reported as “inactive”. For `O=C(c1ccc(COc2ccccc2Cl)o1)N1CCCC1`, the outcome was “inactive”. For `Cc1cc(C)n2nc(CC(=O)NC3CCCCCC3)nc2n1`, the outcome was “inactive”. With `CCOC(=O)c1cn2nc(N3CCCCC3)ccc2n1` the outcome was “inactive”. In the case of `COc1ccc(CCC(=O)Nc2ccc(C)c([N+](=O)[O-])c2)cc1`, the outcome is reported as “inactive”. In the case of `O=C(C=C1SCCS1)/C=C/c1ccco1`, the outcome is reported as “inactive”. With `Cc1ccccc1Cn1c(O)c(N=NC(=S)Nc2ccccc2F)c2ccccc21` the outcome was “inactive”. For `CCc1ccc(C(=O)COC(=O)c2cccc(N3C(=O)c4c(C)nc5ccccc5c4C3=O)c2)cc1`, the outcome was “inactive”. For `COc1cc(/C=N/NC(=S)Nc2cccc(C(=O)O)c2)ccc1O`, the outcome was “inactive”. For `O=C(Nc1ccc(C(=O)N2CCOCC2)cc1)Nc1cccc(C(F)(F)F)c1`, the outcome was “inactive”. With `O=C(NC1=NCCS1)c1cc2ccccc2o1` the outcome was “inactive”. With `COc1cc2c(cc1OC)-c1cc(Nc3ccc4c(c3)OCCO4)nc(=O)n1CC2` the outcome was “inactive”. In the case of `COc1ccccc1-n1c(-c2ccccc2)n[nH]c1=S`, the outcome is reported as “inactive”. In the case of `COc1ccc(N/N=C/c2c(C(=O)O)ccc3ccccc23)cc1`, the outcome is reported as “inactive”. For `COc1ccc(/C(CC2OC(=O)c3ccccc32)=N\NC(N)=O)cc1` (stereo not drawn), the outcome was “inactive”. For `COc1ccccc1C=NN=Cc1ccccc1O`, the outcome was “inactive”. For `O=C(Nc1ccc(F)c(F)c1)C1CCCCC1`, the outcome was “inactive”. With `CCCSc1ccc([C@@H]2[C@H]3C(=O)N(C)C(=O)[C@H]3[C@]3(C(=O)OC)CCCN23)cc1OC` the outcome was “inactive”. For `CC[C@]1(C(=O)OC)[C@H]2C(=O)N(Cc3ccccc3)C(=O)[C@H]2[C@H]2CN=C(SCc3ccc(Cl)cc3)N21`, the outcome was “inactive”. With `COc1ccc(-n2c(C)c(C(C)=O)c3cc(OC(C)=O)ccc32)cc1` the outcome was “inactive”. For `O=C(C1CCCCC1)N1CCN(c2ccnc3cc(Cl)ccc23)CC1`, the outcome was “inactive”. For `COc1ccc(S(=O)(=O)N2CCC(C(=O)NC3CC3)CC2)cc1OC`, the outcome was “inactive”. For `C[n+]1c2n(c3ccccc31)N=C(c1cc(C(C)(C)C)c(O)c(C(C)(C)C)c1)CS2`, the outcome was “inactive”. In the case of `CC(=NNc1nc2ccccc2o1)c1ncccn1`, the outcome is reported as “inactive”. For `CC(=NNc1nc2ccccc2s1)c1ncccn1`, the outcome was “inactive”. With `Brc1cccc(-c2cnco2)c1` the outcome was “inactive”. With `COc1ccc(NC(=O)Cn2nnc(C(=O)NCc3ccccc3)c2N)c(OC)c1` the outcome was “inactive”. For `COc1ccccc1NC(=O)C(=O)N/N=C(\C)CC(=O)Nc1ccccc1C(F)(F)F`, the outcome was “inactive”. With `COC(=O)c1cccc(COC(=O)c2ccccc2NC(=O)c2ccco2)c1` the outcome was “inactive”. For `Cn1c(=O)c2c(nc(NCc3ccco3)n2C/C=C/c2ccccc2)n(C)c1=O`, the outcome was “inactive”. In the case of `O=C(CCS(=O)(=O)c1ccccc1)Nc1nccs1`, the outcome is reported as “inactive”. In the case of `Oc1c(N=NC(=S)Nc2ccccc2F)c2ccccc2n1Cc1cccc(Cl)c1`, the outcome is reported as “inactive”. In the case of `CCCCCCNC(=O)O[C@]12C[C@@H](C(=O)OC)[C@@H](C(=O)OC)C[C@@]1(O)CN(S(=O)(=O)c1ccc(C)cc1)C2`, the outcome is reported as “inactive”. In the case of `CCN1CCN(Cc2ccc(NC(=O)c3ccc(C)c(NC(=O)c4ccno4)c3)cc2C(F)(F)F)CC1`, the outcome is reported as “inactive”. In the case of `Oc1c(N=NC(=S)Nc2ccccc2F)c2ccccc2n1Cc1ccc(F)cc1`, the outcome is reported as “inactive”. With `CCCN(CC)c1ncnc2[nH]ncc12` the outcome was “inactive”. With `Cc1ccccc1-n1nc(C)c2cc(C(=O)NC3CC3)sc21` the outcome was “inactive”. For `Cc1ccc(N2C(=O)c3ccccc3C2Nc2cccnc2)nc1` (stereo not drawn), the outcome was “inactive”.
